Assay results as given in PubChem BioAssay (EPA / NIEHS).
Records with an inconclusive call do not appear. Active and inactive are the calls of the source. The calls were made as follows: active = hit-call score of the fitted dose curve at least 0.9, where 1 is the maximum; inconclusive = response in the unintended direction; inactive = score below 0.9.

Key:
[1] = target: bovine Estrogen Receptor (ER), ESR1 (gene 407238) (UniProt P49884); test: NVS_NR_bER: NovaScreen (NVS) Nuclear Receptor Binding Assay for bovine Estrogen Receptor (ER) (AID 2283345);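 also: actives lower the bound radioligand count which means they displace the ER ligand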
bovine Estrogen Receptor (ER), ESR1 (gene 407238), sequence (P49884 whole entry, looked up): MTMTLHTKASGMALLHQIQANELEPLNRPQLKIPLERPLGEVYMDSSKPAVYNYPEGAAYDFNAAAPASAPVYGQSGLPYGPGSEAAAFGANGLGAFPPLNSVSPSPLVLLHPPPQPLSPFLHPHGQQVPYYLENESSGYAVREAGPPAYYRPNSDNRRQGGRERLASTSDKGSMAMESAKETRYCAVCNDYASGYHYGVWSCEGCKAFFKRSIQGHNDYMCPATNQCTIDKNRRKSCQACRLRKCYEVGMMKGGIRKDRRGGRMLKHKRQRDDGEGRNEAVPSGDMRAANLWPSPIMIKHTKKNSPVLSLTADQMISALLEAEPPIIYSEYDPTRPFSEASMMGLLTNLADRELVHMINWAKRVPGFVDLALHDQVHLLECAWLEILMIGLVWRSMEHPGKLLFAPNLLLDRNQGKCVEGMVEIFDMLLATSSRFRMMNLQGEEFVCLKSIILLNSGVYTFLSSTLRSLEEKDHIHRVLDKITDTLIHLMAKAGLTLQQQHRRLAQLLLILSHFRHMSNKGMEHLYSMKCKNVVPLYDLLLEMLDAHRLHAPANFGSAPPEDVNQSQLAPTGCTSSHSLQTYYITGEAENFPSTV
In short: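 Bovine uterine membranes; tritiated or iodinated radioligand; competitive displacement; 18 h; scintillation read; DMSO negative control; 25 uM duplicates, then concentration series for actives.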

[2] = target: Estrogen receptor (Homo sapiens) (UniProt P03372); test: NVS_NR_hER: NovaScreen (NVS) Nuclear Receptor Binding Assay for human Estrogen Receptor (ER) (AID 2283348)
Estrogen receptor (Homo sapiens), sequence (P03372 whole entry, looked up, the tested form may be a part): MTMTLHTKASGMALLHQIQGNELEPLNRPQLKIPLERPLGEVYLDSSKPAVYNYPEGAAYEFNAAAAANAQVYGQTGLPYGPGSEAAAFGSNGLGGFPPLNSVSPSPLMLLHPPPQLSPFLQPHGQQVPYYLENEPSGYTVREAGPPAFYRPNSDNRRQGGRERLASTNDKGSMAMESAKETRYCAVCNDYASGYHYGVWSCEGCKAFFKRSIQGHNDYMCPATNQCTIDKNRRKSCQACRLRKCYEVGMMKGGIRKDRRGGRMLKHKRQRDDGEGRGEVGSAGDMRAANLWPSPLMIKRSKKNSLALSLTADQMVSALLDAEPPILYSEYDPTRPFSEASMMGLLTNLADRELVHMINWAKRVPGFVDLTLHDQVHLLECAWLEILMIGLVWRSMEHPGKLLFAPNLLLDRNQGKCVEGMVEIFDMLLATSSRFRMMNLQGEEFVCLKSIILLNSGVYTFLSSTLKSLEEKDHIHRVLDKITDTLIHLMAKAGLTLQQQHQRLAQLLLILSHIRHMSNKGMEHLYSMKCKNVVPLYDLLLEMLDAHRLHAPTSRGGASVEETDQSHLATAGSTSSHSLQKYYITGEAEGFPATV
In short: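 Cell-free radioligand binding with protein extracted from MCF7 cells; scintillation counting 18 hours after dosing. Loss of signal versus DMSO baseline read as displacement; primary single-concentration screen at 25 uM in duplicate, actives retested in concentration series.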

[3] = target: Estrogen receptor (Homo sapiens) (UniProt P03372); test: OT_ER_ERaERa_1440: Odyssey Thera (OT) 24-hour HEK293T Protein-Complementation Assay for Estrogen Receptor-alpha/-alpha Homodimer (AID 2283349);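 also: hits raise fluorescence above DMSO for agonists and antagonists alike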
In short: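 Readout is the rise in mean fluorescence from reporter fragment complementation when ERα LBD (aa 310-547) units dimerize in HEK293T cells. Measured 24 h after dosing and analysed as increase over DMSO control.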

[4] = target: Bile acid receptor (Homo sapiens) (UniProt Q96RI1); test: NVS_NR_hFXR_Antagonist: NovaScreen (NVS) Nuclear Receptor Binding Assay for human Farnesoid X Receptor Antagonism (FXR) (AID 2283350)
Bile acid receptor (Homo sapiens), sequence (Q96RI1 whole entry, looked up): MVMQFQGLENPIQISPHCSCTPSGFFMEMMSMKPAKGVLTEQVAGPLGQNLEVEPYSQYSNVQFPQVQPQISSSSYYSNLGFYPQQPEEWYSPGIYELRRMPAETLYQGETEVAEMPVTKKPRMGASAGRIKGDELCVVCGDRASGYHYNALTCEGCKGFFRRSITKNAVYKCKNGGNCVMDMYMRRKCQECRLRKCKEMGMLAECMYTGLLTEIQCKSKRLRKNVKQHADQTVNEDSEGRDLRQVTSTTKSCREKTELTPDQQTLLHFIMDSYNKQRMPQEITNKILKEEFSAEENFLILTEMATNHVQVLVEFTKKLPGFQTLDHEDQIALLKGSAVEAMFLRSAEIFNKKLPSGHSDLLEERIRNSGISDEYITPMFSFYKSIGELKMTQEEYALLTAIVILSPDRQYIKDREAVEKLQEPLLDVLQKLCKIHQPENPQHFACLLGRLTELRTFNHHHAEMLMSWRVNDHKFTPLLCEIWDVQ
In short: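 Cell-free TR-FRET ligand-binding read-out on human FXR (NR1H4) in antagonist mode, measured 1 h after dosing. Primary screen in duplicate at 25 uM, actives retested in concentration series; signal loss scored versus DMSO.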

[5] = target: Estrogen receptor (Homo sapiens) (UniProt P03372); test: OT_ER_ERaERa_0480: Odyssey Thera (OT) 8-hour HEK293T Protein-Complementation Assay for Estrogen Receptor-alpha/-alpha Homodimer (AID 2283351);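 also: rise in fluorescence from reassembled reporter fragments on ERα LBD homodimer in nucleus or whole cell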
In short: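 The readout is complementation of fragments fused to the human ER alpha ligand-binding domain (aa 310-547), stably expressed in HEK293T cells. After 8 h of exposure, the increase in nuclear/cytoplasmic fluorescence was measured by laser scanning cytometry and fitted relative to DMSO.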

[6] = target: Androgen Receptor/SRC-1 Co-activator, AR (gene 367) (UniProt P10275); test: OT_AR_ARSRC1_0960: Odyssey Thera (OT) 16-hour HEK293T Protein-Complementation Assay for Androgen Receptor/SRC-1 Co-activator (AID 2283353);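 also: actives raise the signal above DMSO so potency reflects increased AR and SRC-1 complex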
Androgen Receptor/SRC-1 Co-activator, AR (gene 367), sequence (P10275 whole entry, looked up, the tested form may be a part): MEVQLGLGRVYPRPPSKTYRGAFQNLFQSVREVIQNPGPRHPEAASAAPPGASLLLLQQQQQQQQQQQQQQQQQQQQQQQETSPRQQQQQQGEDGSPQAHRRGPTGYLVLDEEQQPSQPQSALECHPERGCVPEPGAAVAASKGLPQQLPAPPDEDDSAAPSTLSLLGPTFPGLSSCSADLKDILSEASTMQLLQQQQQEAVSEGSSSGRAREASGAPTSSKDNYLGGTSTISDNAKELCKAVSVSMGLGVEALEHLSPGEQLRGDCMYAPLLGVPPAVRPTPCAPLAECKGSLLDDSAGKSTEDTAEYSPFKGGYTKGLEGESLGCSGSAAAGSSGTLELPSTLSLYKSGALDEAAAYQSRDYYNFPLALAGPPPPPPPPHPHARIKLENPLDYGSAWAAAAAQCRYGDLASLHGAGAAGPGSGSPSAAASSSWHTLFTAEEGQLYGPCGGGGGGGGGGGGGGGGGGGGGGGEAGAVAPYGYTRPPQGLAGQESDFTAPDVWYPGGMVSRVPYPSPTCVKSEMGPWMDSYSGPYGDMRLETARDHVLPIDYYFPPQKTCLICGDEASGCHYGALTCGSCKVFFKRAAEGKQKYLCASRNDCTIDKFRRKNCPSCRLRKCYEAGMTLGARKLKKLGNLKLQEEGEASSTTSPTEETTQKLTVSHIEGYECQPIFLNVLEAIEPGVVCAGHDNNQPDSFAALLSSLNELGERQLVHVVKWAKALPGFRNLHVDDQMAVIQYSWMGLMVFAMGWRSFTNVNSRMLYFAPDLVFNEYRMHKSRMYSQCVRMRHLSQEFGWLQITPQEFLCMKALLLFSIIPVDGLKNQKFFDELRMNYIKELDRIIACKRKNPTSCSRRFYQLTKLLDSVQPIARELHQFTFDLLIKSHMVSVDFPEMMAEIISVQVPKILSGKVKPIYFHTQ
In short: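 HEK293T cells stably expressing AR and SRC-1 fused to Venus YFP fragments, imaged 16 h after dosing. Nuclear/cytoplasmic fluorescence ratio at 488 nm from at least 400 cells per image; gain of signal relative to DMSO.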

[7] = target: Estrogen receptor (Homo sapiens) + Estrogen receptor beta (Homo sapiens) (UniProt P03372+Q92731); test: OT_ER_ERaERb_0480: Odyssey Thera (OT) 8-hour HEK293T Protein-Complementation Assay for Estrogen Receptor-alpha/-beta Heterodimer (AID 2283352)
Estrogen receptor (Homo sapiens) + Estrogen receptor beta (Homo sapiens), sequence (P03372 whole entry, looked up, the tested form may be a part): as the sequence (P03372 whole entry, looked up, the tested form may be a part) above
Estrogen receptor (Homo sapiens) + Estrogen receptor beta (Homo sapiens), sequence (Q92731 whole entry, looked up, the tested form may be a part): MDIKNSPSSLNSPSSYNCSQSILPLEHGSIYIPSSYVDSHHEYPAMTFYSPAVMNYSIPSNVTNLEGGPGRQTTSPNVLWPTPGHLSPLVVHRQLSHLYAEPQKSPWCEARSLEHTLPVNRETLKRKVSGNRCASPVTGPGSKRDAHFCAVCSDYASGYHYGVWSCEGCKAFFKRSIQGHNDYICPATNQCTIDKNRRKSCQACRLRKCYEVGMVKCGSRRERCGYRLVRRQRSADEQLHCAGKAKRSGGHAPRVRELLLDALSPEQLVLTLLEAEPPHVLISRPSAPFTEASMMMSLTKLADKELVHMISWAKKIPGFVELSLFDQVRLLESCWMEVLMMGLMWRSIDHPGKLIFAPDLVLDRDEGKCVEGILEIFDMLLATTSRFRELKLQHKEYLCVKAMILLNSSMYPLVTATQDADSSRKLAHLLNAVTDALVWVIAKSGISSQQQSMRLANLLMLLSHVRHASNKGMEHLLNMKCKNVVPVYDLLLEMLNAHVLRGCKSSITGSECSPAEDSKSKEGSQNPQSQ
In short: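 HEK293T protein-fragment complementation assay of ER-alpha/ER-beta LBD heterodimerisation, read 8 h after dosing. Mean nuclear/cytoplasmic fluorescence intensity measured by laser scanning cytometry; gain of signal fitted relative to DMSO.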

NCBI gene 100848466 = test: NVS_NR_bPR: NovaScreen (NVS) Nuclear Receptor Binding Assay for bovine Progextron Receptor (PR) (AID 2283343);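 also: actives lower bound radioligand signal below DMSO meaning displacement of the label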
In short: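 Bovine uterine membrane preparation, cell-free; radioligand competitive displacement measured by scintillation counting 18 hours after dosing. Loss of signal versus DMSO baseline indicates binding; primary HTS single concentration 25 uM in duplicate, actives followed in concentration series.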

[8] = target: Bile acid receptor (Homo sapiens) (UniProt Q96RI1); test: NVS_NR_hFXR_Agonist: NovaScreen (NVS) Nuclear Receptor Binding Assay for human Farnesoid X Receptor Agonism (FXR) (AID 2283347)
Experimental: NVS_NR_hFXR_Agonist is a biochemical, single-readout assay that uses extracted gene-proteins in a cell-free assay. Measurements were taken 1 hour after chemical dosing in a 384-well plate.NVS_NR_hFXR_Agonist is one of one assay component(s) measured or calculated from the NVS_NR_hFXR_Agonist assay. It is designed to make measurements of fluorescent resonance energy transfer, a form of binding reporter, as detected with fluorescent resonance energy transfer signals by Time-Resolved Fluorescence Resonance Energy Transfer (TR-FRET) technology.Data from the assay component NVS_NR_hFXR_Agonist was analyzed into 1 assay endpoint. This assay endpoint, NVS_NR_hFXR_Agonist, was analyzed in the positive analysis fitting direction relative to DMSO as the negative control and baseline of activity. Using a type of binding reporter, gain-of-signal activity can be used to understand changes in the binding as they relate to the gene NR1H4. Furthermore, this assay endpoint can be referred to as a primary readout, because the performed assay has only produced 1 assay endpoint. To generalize the intended target to other relatable targets, this assay endpoint is annotated to the nuclear receptor intended target family, where the subfamily is non-steroidal.
Binding assays used specific radioligands (tritiated, iodinated) with non-radioactive competitive displacement ligands in agonist or antagonist protocols (as indicated) and various reference compounds and inhibitors to titrate specific binding to receptors and transporters. Most enzyme assays (CYPs, kinases, phosphatases, proteases, HDACs) used recombinant protein and specific substrates (fluorescence mostly, some colorimetric and radioactive) and inhibitors, followed by a biochemical separation of substrate and product. All assays for the biochemical HTS were initially run in duplicate at a single concentration (10 uM for CYP450 assays and 25 uM for all others). […] Each assay was run with positive and negative controls, and concurrent controls on every plate. The follow-up (secondary) screen tested active chemical-pairs in concentration series, as well as a few additional assays not tested in the primary screen, some selected negative inactives, and several cases re-run in the concentration series for confirmatory purposes.

SMILES: N#Cc1cc(Br)c(O)c(Br)c1
- outcome [1]: inactive
- outcome [2]: inactive
- outcome [3]: inactive
- outcome [4]: inactive
- outcome [5]: inactive
- outcome [6]: inactive

SMILES: CCNc1nc(Cl)nc(NCC)n1
- outcome [1]: inactive
- outcome [3]: inactive
- outcome [5]: inactive
- outcome [7]: inactive

SMILES: Cc1cc(Cl)ccc1OCC(=O)O
- outcome [1]: inactive
- outcome [2]: inactive
- outcome [3]: inactive
- outcome [5]: inactive
- outcome [6]: inactive

SMILES: COP(N)(=O)SC (stereo unspecified)
- outcome [1]: inactive
- outcome [3]: inactive
- outcome [4]: inactive
- outcome [7]: inactive

SMILES: COP(=S)(OC)Oc1nc(Cl)c(Cl)cc1Cl
- AC50 (NCBI gene 100848466): 17.3 µM (active)
- outcome [8]: inactive
- outcome [2]: inactive
- outcome [3]: inactive
- outcome [5]: inactive
- outcome [7]: inactive

SMILES: CCCCNC(=O)n1c(NC(=O)OC)nc2ccccc21
- outcome [3]: inactive
- outcome [5]: inactive
- outcome [7]: inactive
- outcome [6]: inactive

SMILES: O=C(O)c1nc(Cl)ccc1Cl
- outcome [3]: inactive
- outcome [5]: inactive

SMILES: N#Cc1nn(-c2c(Cl)cc(C(F)(F)F)cc2Cl)c(N)c1S(=O)C(F)(F)F (stereo unspecified)
- outcome [8]: inactive
- outcome [3]: inactive
- outcome [5]: inactive
- AC50 [6]: 22.7 µM (active)

SMILES: CCOc1cc(Oc2ccc(C(F)(F)F)cc2Cl)ccc1[N+](=O)[O-]
- outcome [3]: inactive
- outcome [5]: inactive
- outcome [7]: inactive

SMILES: COc1nc(NC(C)C)nc(NC(C)C)n1
- outcome [3]: inactive
- outcome [5]: inactive
- outcome [7]: inactive

SMILES: N#CC(CCc1ccc(Cl)cc1)(Cn1cncn1)c1ccccc1 (stereo unspecified)
- outcome [3]: inactive
- outcome [5]: inactive

SMILES: CC1COC(Cn2cncn2)(c2ccc(Oc3ccc(Cl)cc3)cc2Cl)O1 (stereo unspecified)
- outcome [3]: inactive
- outcome [5]: inactive

SMILES: O=C(O)COc1nc(Cl)c(Cl)cc1Cl
- outcome [3]: inactive
- outcome [5]: inactive

SMILES: Fc1ccc(Oc2ccnc3cc(Cl)cc(Cl)c23)cc1
- outcome [3]: inactive
- outcome [5]: inactive
- outcome [7]: inactive

SMILES: CC1=C(C(=O)Nc2ccccc2)SCCO1
- outcome [3]: inactive
- outcome [7]: inactive
- outcome [6]: inactive

SMILES: CCOC(=O)C(Cl)Cc1cc(-n2nc(C)n(C(F)F)c2=O)c(F)cc1Cl (stereo unspecified)
- outcome [3]: inactive
- outcome [5]: inactive

SMILES: CC(C)C1(C)N=C(c2nc3ccccc3cc2C(=O)O)NC1=O (stereo unspecified)
- outcome [3]: inactive
- outcome [4]: inactive
- outcome [5]: inactive
- outcome [7]: inactive

SMILES: CNC(=S)S
- outcome [3]: inactive
- outcome [5]: inactive
- outcome [7]: inactive

SMILES: CCON=C(CC)C1=C(O)CC(c2c(C)cc(C)cc2C)CC1=O (stereo unspecified)
- outcome [3]: inactive
- outcome [5]: inactive
- outcome [6]: inactive

SMILES: CCc1nn(C)c(C(=O)NCc2ccc(C(C)(C)C)cc2)c1Cl
- outcome [8]: inactive
- outcome [3]: inactive
- outcome [5]: inactive
- outcome [7]: inactive

SMILES: CCNc1nc(Cl)nc(NC(C)C)n1
- outcome [2]: inactive
- outcome [3]: inactive
- outcome [5]: inactive
- outcome [7]: inactive

SMILES: CN(C)C(=S)SSC(=S)N(C)C
- outcome [3]: inactive
- AC50 [4]: 8.97 µM (active)
- outcome [5]: inactive
- AC50 [6]: 26.2 µM (active)

SMILES: COC(=O)C=C(C)OP(=O)(OC)OC
- outcome [3]: inactive
- outcome [5]: inactive
- outcome [7]: inactive

SMILES: Cc1ccc(-c2c(Cl)nc(C#N)n2S(=O)(=O)N(C)C)cc1
- outcome [2]: inactive
- outcome [3]: inactive
- outcome [5]: inactive
- outcome [7]: inactive
- AC50 [6]: 27.1 µM (active)

SMILES: C=CCC1=C(C)[C@@H](OC(=O)[C@@H]2[C@@H](C=C(C)C)C2(C)C)CC1=O
- outcome [3]: inactive
- outcome [5]: inactive

SMILES: CS/C(C)=N/OC(=O)N(C)SN(C)C(=O)O/N=C(\C)SC
- outcome [3]: inactive
- outcome [5]: inactive
- AC50 [6]: 78.2 µM (active)

SMILES: O=C(Nc1ccccc1)Nc1ccnc(Cl)c1
- outcome [3]: inactive
- outcome [5]: inactive
- outcome [6]: inactive

SMILES: CC(C)Oc1cc(-n2nc(C(C)(C)C)oc2=O)c(Cl)cc1Cl
- outcome [3]: inactive
- outcome [5]: inactive
- outcome [7]: inactive
- AC50 [6]: 31.3 µM (active)

SMILES: CC(Oc1ccc(Cl)cc1Cl)C(=O)O (stereo unspecified)
- outcome [2]: inactive
- outcome [3]: inactive
- outcome [5]: inactive

SMILES: COC(=O)N(OC)c1ccccc1COc1ccn(-c2ccc(Cl)cc2)n1
- outcome [3]: inactive
- outcome [5]: inactive
- outcome [7]: inactive

SMILES: CC(C)(C)c1ccc(CSc2cnn(C(C)(C)C)c(=O)c2Cl)cc1
- outcome [3]: inactive
- outcome [5]: inactive
- outcome [7]: inactive
